In PubChem BioAssay AID2550 (Johns Hopkins Ion Channel Center, 2010) one finds B-score data, which are given here for 107 molecules.

The structures appear in SMILES notation. The whole screen tested about 310,000 compounds, of which about 380 (0.12%) were called active. This is one part of a sample in which actives are shown more often than they occur.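 Rule for the calls: active = B-score of the integrated fluorescence ratio above library mean plus 3 SD, and starting fluorescence ratio within library mean plus 5 SD; inactive = the rest.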

For the assay, the target named is Short transient receptor potential channel 6 (Mus musculus) (UniProt Q61143). Briefly: small molecules opening TRPC6 cation channel – cell-based, HEK293, membrane potential dye, primary screen (AID 2550).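 Note: higher score means more depolarization so channel activation.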 The conditions noted are these: HEK293-TRPC6 membrane potential dye fluorescence, at 10 µM; hits give high values.
Short transient receptor potential channel 6 (Mus musculus), sequence (Q61143 whole entry, looked up): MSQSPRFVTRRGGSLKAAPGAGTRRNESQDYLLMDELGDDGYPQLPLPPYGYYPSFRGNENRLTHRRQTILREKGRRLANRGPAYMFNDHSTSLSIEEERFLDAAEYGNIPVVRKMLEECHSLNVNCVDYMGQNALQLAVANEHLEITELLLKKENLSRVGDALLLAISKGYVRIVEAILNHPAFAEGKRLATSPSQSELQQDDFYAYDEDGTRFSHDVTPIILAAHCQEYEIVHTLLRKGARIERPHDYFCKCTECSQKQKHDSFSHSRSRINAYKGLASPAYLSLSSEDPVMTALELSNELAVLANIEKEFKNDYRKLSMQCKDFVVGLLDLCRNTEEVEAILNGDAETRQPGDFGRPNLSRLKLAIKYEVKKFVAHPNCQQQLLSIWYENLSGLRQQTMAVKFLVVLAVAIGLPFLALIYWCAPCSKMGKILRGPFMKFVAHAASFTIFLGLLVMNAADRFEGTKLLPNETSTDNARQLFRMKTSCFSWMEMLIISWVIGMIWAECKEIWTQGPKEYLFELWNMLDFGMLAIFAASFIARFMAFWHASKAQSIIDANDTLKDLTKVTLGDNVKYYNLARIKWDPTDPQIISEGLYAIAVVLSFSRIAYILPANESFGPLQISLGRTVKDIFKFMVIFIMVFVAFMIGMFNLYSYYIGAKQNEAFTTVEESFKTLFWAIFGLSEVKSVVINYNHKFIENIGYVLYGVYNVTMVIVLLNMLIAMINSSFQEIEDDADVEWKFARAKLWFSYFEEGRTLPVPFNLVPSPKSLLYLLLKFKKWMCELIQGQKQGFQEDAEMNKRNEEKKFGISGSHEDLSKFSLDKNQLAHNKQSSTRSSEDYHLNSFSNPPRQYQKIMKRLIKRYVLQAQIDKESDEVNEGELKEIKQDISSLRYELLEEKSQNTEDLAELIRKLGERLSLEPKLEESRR
Consider `COCCOC(=O)c1sc(=S)n(CCOC)c1N`, for which the B-score result was “inactive”.

With `Cc1cccc(NC(=O)C(C)N2C(=O)C3C4CC(C(Br)C4Br)C3C2=O)c1` (configuration not stated), the B-score result was “inactive”.

Take `Cc1ccc(CNC(=O)c2ccccc2CCc2ccccc2)cc1`: the B-score entry is “inactive”.

As to `CCC(C(=O)OCC(=O)Nc1ccccc1-c1ccccc1)c1ccccc1` (configuration not stated), the B-score entry was “inactive”.

As for `CCOc1ccc(NC(=O)C2CCN(C(=O)N3CCOc4ccccc43)CC2)cc1`, the B-score entry was “inactive”.

Regarding `CCOc1ccc(S(=O)(=O)N2CCCCCC2)c2ccccc12`, the B-score entry is “inactive”.

Turning to `Nc1ccc(Cl)c(S(=O)(=O)Nc2ccccc2Cl)c1`, the B-score result is “inactive”.

With `CC1(C)OC(=O)C(=CSc2ccc(C(C)(C)C)cc2)C(=O)O1`, the B-score entry was “inactive”.

As for `CCc1ccc(/C=N/NC(=O)c2nnn(-c3nonc3N)c2CN2CCc3ccccc32)cc1`, the B-score entry was “inactive”.

Consider `OCc1nc(CO)n(Cc2ccccc2)n1`, for which the B-score result was “inactive”.

Turning to `CCN(CC)C(=O)N1CCN(C(=O)c2ccc(C)cn2)CC1`, the B-score entry was “inactive”.

For `Cc1cc(C)cc(C(=O)N(CCc2ccccc2)C2=CC3CCC(C2)N3C)c1` (configuration not stated), the B-score result was “inactive”.

For the molecule `CCn1cc(/C=C(\NC(=O)c2cc(OC)c(OC)c(OC)c2)C(=O)N2CCN(C)CC2)c2ccccc21`, the B-score result was “inactive”.

Regarding `N#C/C(=C/c1ccc(N2CCCCC2)o1)C(=O)NCCc1c[nH]c2ccccc12`, the B-score was 33.2 (active).

Take `CC(C)C(c1nnnn1C(C)(C)C)N1CCN(Cc2cccnc2)CC1` (configuration not stated): the B-score entry was “inactive”.

For `CN(C)c1ccnc2sc(C(=O)c3ccccc3)c(N)c12`, the B-score result was “inactive”.

Take `C=CCN1C(=NC(=O)COc2ccccc2)SC2CS(=O)(=O)CC21` (configuration not stated): the B-score result is “inactive”.

For `Cc1nn(C)c(C)c1S(=O)(=O)N1CCC(CO)(Cc2ccc(Cl)cc2)CC1`, the B-score entry was “inactive”.

`CN(c1ccccc1)c1ccc(/C=c2\s/c(=C(/C#N)C(=O)C(C)(C)C)n(Cc3ccco3)c2=O)cc1`: the B-score is 33.3 (active).

As for `O=C(c1ccc(Cl)cc1)n1cnc2ccccc21`, the B-score entry was “inactive”.

In the case of `COc1ccc(-n2cc(-c3ccccc3)c3c(=S)nc[nH]c32)cc1`, the B-score result was “inactive”.

As for `Cc1ccc(-c2csc(NCCc3nc4cc(Cl)c(Cl)cc4n3CCOCCO)n2)cc1`, the B-score entry is “inactive”.

As to `C[C@]1(C(=O)NCCc2c[nH]c3ccccc23)C=C[C@@H](Cc2ccccc2)N1C(=O)c1ccccc1`, the B-score entry was “inactive”.

`CCCCCCn1cc(C(=O)O)c(=O)c2cc(F)c(N3CCCCC3)cc21`: the B-score is 12.2 (active).

Consider `CCO/C=C1\C(=O)N(c2ccc(OCC)cc2)C(=O)c2ccccc21`, for which the B-score entry is “inactive”.

As to `CC(C)Cc1oc(C(=O)O)cc1CN`, the B-score entry is “inactive”.

For the molecule `CN1C(C(=O)NCC2CC2)CC2Cn3c(nc4ccccc43)C21` (configuration not stated), the B-score entry is “inactive”.

Consider `CN(C)C(CNC(=O)c1ccc(S(=O)(=O)NCc2ccco2)cc1)c1ccccc1` (configuration not stated), for which the B-score entry is “inactive”.

`O=C(COc1ccccc1)Nc1nonc1NC(=O)COc1ccccc1`: the B-score result is “inactive”.

Regarding `CC(C)(C)NCc1cc(Br)ccc1OC1CCCC1`, the B-score result was “inactive”.

Turning to `CCOC(=O)c1sc2nc(C)[nH]c(=O)c2c1C`, the B-score result is “inactive”.

Turning to `CCCN(CCc1ccccc1)C1CCc2c(O)cccc2C1` (configuration not stated), the B-score is 16.8 (active).

`Cc1ccc(NC(=O)CN2C(=O)NC(C)(c3ccc(Cl)cc3)C2=O)c(Br)c1` (configuration not stated): the B-score entry is “inactive”.

Consider `C=CCc1ccc(OCCOc2cccc(/C=N/n3cnnc3)c2)c(OC)c1`, for which the B-score result is “inactive”.

As for `Cc1cccc(N2CCN(C(c3ccc(N(C)C)cc3)c3nnnn3C(C)(C)C)CC2)c1C` (configuration not stated), the B-score entry was “inactive”.

For `O=C(Nc1ccccc1Cl)c1ccccc1S(=O)(=O)c1ccccc1[N+](=O)[O-]`, the B-score entry is “inactive”.

With `CC(=O)N1N=C(c2ccncc2)OC1(Cc1ccccc1)Cc1ccccc1`, the B-score entry was “inactive”.

As to `O=C(NC1CCCCC1)C1CC(=O)N(CCc2ccccc2)C1` (configuration not stated), the B-score entry was “inactive”.

Consider `COc1ccc(CC(NC(C)=O)C(=O)NC2CCN(C(=O)C3CC3)CC2)cc1OC` (configuration not stated), for which the B-score result is “inactive”.

On to `CC(=O)c1c(N2CCN(c3ccc(F)cc3)CC2)nc(=S)n(-c2ccccc2)c1C`, for which the B-score result was “inactive”.

Regarding `CCC1OC(c2ccc([N+](=O)[O-])cc2)=Nc2ccccc21` (configuration not stated), the B-score entry is “inactive”.

`CCCN(CCC)c1nc2c(C)cccn2c(=O)c1/C=C1/SC(=S)N(Cc2ccco2)C1=O`: the B-score result was “inactive”.

For the molecule `O=C(CN1C2=NCCN2c2ccccc21)c1cccs1`, the B-score entry is “inactive”.

As for `COc1cc(/C=C2/SC(=S)N(Cc3ccccc3)C2=O)cc(OC)c1O`, the B-score result is “inactive”.

Take `Cc1cccc2[nH]c(CN(C)C(=O)C3CCC(=O)N(CCc4ccccc4)C3)nc12` (configuration not stated): the B-score entry was “inactive”.

For `Cc1ccc(N(CCC(=O)O)S(=O)(=O)c2cccc(C(F)(F)F)c2)cc1`, the B-score result was “inactive”.

Turning to `CCOCCCN1C(=O)C2C(C(=O)Nc3ccc(OCC)cc3)C3C=CC2(O3)C1C(=O)NC1CCCCC1` (configuration not stated), the B-score entry was “inactive”.

Regarding `O=C(NCCNc1ccccc1[N+](=O)[O-])c1ccccc1F`, the B-score entry is “inactive”.

Regarding `CCOC1CCCCC1NS(=O)(=O)c1ccc(Cl)cc1` (configuration not stated), the B-score entry is “inactive”.

As to `Nc1ccc(SCCN2C(=O)c3ccccc3C2=O)cc1`, the B-score result is “inactive”.

With `O=c1c2ccccc2cnn1Cc1n[nH]c(=S)n1-c1ccccc1F`, the B-score entry was “inactive”.

On to `CC1=C(N2CCN(c3ncccn3)CC2)CCC1=O`, for which the B-score entry is “inactive”.

In the case of `Cc1cccc(C)c1NC(=O)CSc1nc2c([nH]1)c(=O)n(C)c(=O)n2C`, the B-score entry was “inactive”.

For the molecule `O=C(CC1C(=O)NCCN1C(=O)c1ccc([N+](=O)[O-])cc1)Nc1cccc(Cl)c1` (configuration not stated), the B-score entry was “inactive”.

With `COc1c(O)ccc2c1CN1CCc3cc4c(cc3C1C2)OCO4` (configuration not stated), the B-score result is “inactive”.

Take `COc1ccc(CCC(=O)c2ccc(OC)cc2)cc1`: the B-score entry was “inactive”.

`CCOc1ccc(NC(=O)CN(C)CC(=O)Nc2cccc(Cl)c2C)cc1OCC`: the B-score result is “inactive”.

Consider `CCOC(=O)c1sc2nc(CSc3ccccc3)[nH]c(=O)c2c1C`, for which the B-score result was “inactive”.

Take `COc1ccccc1CN1CCN(C(c2ccccc2)c2ccccc2)CC1`: the B-score entry is “inactive”.

As to `CC(=O)N(Cc1cccs1)C1CCOC(C)(C)C1` (configuration not stated), the B-score entry is “inactive”.

As to `COc1ccc(S(=O)(=O)NCC(=O)NC2CC2)cc1OC`, the B-score entry was “inactive”.

Consider `O=C(CCN1C(=O)C2CCCCC2C1=O)Nc1ccc(OC(F)F)cc1` (configuration not stated), for which the B-score entry was “inactive”.

In the case of `CCOC(=O)C1=C(O)/C(=C/c2cc(C)n(-c3ccccc3)c2C)N=C1C`, the B-score result was “inactive”.

With `COc1cccc2c1CCC(NC(C)=O)C2=O` (configuration not stated), the B-score entry was “inactive”.

With `COc1cc(CNCCN(C)C)ccc1OCc1c(F)cccc1Cl`, the B-score is 12.5 (active).

Consider `CCN(CC)CCNCc1ccc(OCc2ccc(Cl)nc2)c(OC)c1`, for which the B-score entry was “inactive”.

As for `O=C1CSC2=NCN(c3ccccc3)CN12`, the B-score entry is “inactive”.

On to `CCOC(=O)c1sc2nc(CSCC(=O)OCc3ccc(C(=O)OC)o3)[nH]c(=O)c2c1C`, for which the B-score is 18.9 (active).

For the molecule `COc1cccc(OC)c1C(=O)Nc1c(C(=O)N2CCN(c3ccccn3)CC2)oc2ccccc12`, the B-score entry is “inactive”.

With `Cc1cc(/C=N/n2cnnc2)c(C)n1-c1ccc2ncccc2c1`, the B-score entry is “inactive”.

For the molecule `COCC1CCN(C(=O)C2CCC(=O)N(Cc3cccc(C(F)(F)F)c3)C2)CC1` (configuration not stated), the B-score entry is “inactive”.

As for `O=C(NCc1ccccc1)C(c1ccco1)N(C(=O)c1csnn1)c1ccccc1F` (configuration not stated), the B-score result was “inactive”.

As to `CC(NC(=O)CNC(=O)Cc1cccc2ccccc12)c1ccc(S(N)(=O)=O)cc1` (configuration not stated), the B-score result was “inactive”.

`COC(=O)[C@@H]1CC(O)CN1C(=O)C12CC3CC(CC(C3)C1)C2` (some centres not stated): the B-score result was “inactive”.

As for `CCc1ccccc1OCC(=O)Nc1ccc2c(c1)OCCO2`, the B-score entry is “inactive”.

Turning to `O=C1CC2(CC(c3ccc(Cl)cc3)=NO2)C(=O)N1c1ccccc1` (configuration not stated), the B-score entry was “inactive”.

Regarding `Cc1ccc(C)c(-c2nnc(NC(=O)CS(=O)(=O)c3ccccc3)o2)c1`, the B-score result was “inactive”.

`COC(=O)[C@@H](Cc1ccccc1)NC(=O)NCCc1ccccc1`: the B-score entry was “inactive”.

Consider `COc1ccccc1CN1CCNC(=O)C1CC(=O)N(C)CC1CCOCC1` (configuration not stated), for which the B-score entry is “inactive”.

Regarding `[O-][n+]1onc2c1CCc1[nH]c(-c3ccccc3)nc1-2`, the B-score result is “inactive”.

Consider `CCOc1ccc(CN(C)C(=O)c2ccc(=O)[nH]c2)cc1`, for which the B-score entry was “inactive”.

Consider `O=C(CN1C(=O)NC2(CCCCC2)C1=O)NCCc1c[nH]c2ccccc12`, for which the B-score result was “inactive”.

For the molecule `Cc1cccc(NC(=O)Nc2ccc3c(c2)OCO3)n1`, the B-score entry is “inactive”.

As to `CC(C)(C)n1nnnc1C(c1ccc(Cl)cc1)N1CCSCC1` (configuration not stated), the B-score result was “inactive”.

As to `CNc1nc(Nc2ccc(C)c(Cl)c2)nc(N)c1[N+](=O)[O-]`, the B-score result is “inactive”.

Regarding `COc1cccc(CNC(=O)C2CC(=O)N(C3CCCCCCC3)C2)c1` (configuration not stated), the B-score result was “inactive”.

On to `Cc1ccc(CNC(=O)Cn2c(=O)c3sccc3n(Cc3cccc([N+](=O)[O-])c3)c2=O)cc1`, for which the B-score entry is “inactive”.

`CCCCc1c(O)nc2n(c1=O)CCS2`: the B-score result is “inactive”.

As to `COc1cccc(C2c3[nH]c4ccccc4c3CCN2Cc2cccc(C)n2)c1` (configuration not stated), the B-score entry is “inactive”.

Turning to `CCCCn1c(O)c(N=NC(=O)Cn2c(C(F)(F)F)nc3ccccc32)c2ccccc21`, the B-score result was “inactive”.

For `O=C1NC(=O)C(c2ccc(Cl)cc2)N1` (configuration not stated), the B-score entry was “inactive”.

As to `CCOCCCNCc1ccc(OCc2ccc(F)cc2)c(OC)c1`, the B-score result was “inactive”.

With `CCc1ccc(C2C(C#N)=C(N)N(N3CCOCC3)C3=C2C(=O)CC(C)(C)C3)s1` (configuration not stated), the B-score result is “inactive”.

As for `Cc1ccc(S(=O)(=O)/N=C(\CN2CCOCC2)N2CCOCC2)cc1`, the B-score result was “inactive”.

With `CC(=O)c1ccc(N2CCN(S(=O)(=O)c3c(C)[nH]c(=O)[nH]c3=O)CC2)cc1`, the B-score result was “inactive”.

Regarding `COC(=O)c1ccc(NC(=O)CSc2nnc(CNc3ccc(OC)cc3)n2C)cc1`, the B-score entry was “inactive”.

In the case of `COc1ccccc1N1CCN(C(=O)c2ccc(NC3=NC4CS(=O)(=O)CC4S3)cc2)CC1` (configuration not stated), the B-score entry was “inactive”.

Consider `CCC(c1nnc(SCC(=O)NNC(=O)c2ccccc2)n1Cc1ccccc1)N(C)C` (configuration not stated), for which the B-score entry is “inactive”.

Turning to `CCn1cc(/C=C2/SC(=S)NC2=O)c(C)n1`, the B-score result was “inactive”.

On to `CCO[C@@H]1OC(C(=O)NC2CC2)=C[C@H](C)[C@H]1CCCO`, for which the B-score result is “inactive”.

With `O=C(NNc1ccccc1Cl)C(O)(c1cccc(C(F)(F)F)c1)c1cccc(C(F)(F)F)c1`, the B-score entry was “inactive”.

`CC(=O)Nc1ccc(NC(=O)COc2ccc(S(=O)(=O)NC(C)c3ccccc3)cc2)cc1` (configuration not stated): the B-score result is “inactive”.

For the molecule `O=C1/C(=C\c2ccsc2)NC(=S)N1c1ccccc1`, the B-score result was “inactive”.

With `COc1ccc(-n2ncc3c2CC(C)(C)CC3NC(=O)CCc2c(C)noc2C)cc1` (configuration not stated), the B-score result was “inactive”.

On to `CCOC(=O)/C(N=Nc1cc(C(=O)O)cc(C(=O)O)c1)=C(\O)CCl`, for which the B-score result is “inactive”.

`CCOc1ccc(-c2c(C)n([O-])c3c([n+]2=O)CCCC3)cc1`: the B-score entry was “inactive”.

Regarding `CCn1ccnc1CNC(=O)CC1C(=O)NCCN1Cc1ccc(F)cc1Cl` (configuration not stated), the B-score entry is “inactive”.
